High-throughput results deposited in PubChem by National Center for Advancing Translational Sciences (NCATS).
Shown are actives, neighbours in structure and some others; about 3.1% of the full set was active somewhere.
PI4K2A block: blocks human PI4K2A kinase activity | Q9BTU6 | purified PI4K2A, ADP-Glo luminescence, 1 h; stronger effect = lower value | activity change, negative = inhibition, % at 76.9 µM | 420,000 compounds, 0.13% hits; in the data active means activity change below about -50%; inconclusive means mostly about -30% to -49%;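 further: -100% = wells without enzyme as full effect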
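PI4K2A activity was measured by ADP-Glo luminescence: enzyme (4 ug/mL stock) and phosphatidylinositol (1.2 mM stock) in Tris pH 7.5/MgCl2/EGTA/Triton X-100 buffer were reacted with ATP (300 microM stock) for one hour at ambient temperature.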
KAT2A inh: blocks human GCN5L2 histone acetyltransferase; GCN5L2 HAT assay, ThioGlo1 CoA-SH fluorescence; Q92830; Potency, µM (doses to about 58.9 µM), without a hit: top-dose activity change, negative = inhibition, most hits filed as inhibitors; AID 504327; 390,000 compounds, 0.21% hits; further: potency means the concentration at half of the fitted maximal effect
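Fluorescence readout, Ex340nm/Em540nm: ThioGlo1 (50uM final) reacts with free CoA thiol released as 20nM GCN5L2 acetylates H3(1-25) peptide (75uM) using acetyl-CoA (70uM). Compound and enzyme sat 15 min beforehand; 20 min room-temperature reaction.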
GLS inhibitor: glutaminase GLS (human) inhibition. O94925. GLS enzymatic activity, qHTS titration. Potency, µM (series often up to 45.5 µM), inactives show at the top dose activity change, negative = inhibition, actives largely listed as inhibitors. 410,000 compounds, 0.21% hits; further: potency means the concentration at half of the fitted maximal effect
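Human kidney-isoform GLS in 45 mM KH2PO4 pH 8.2, 0.02% Tween-20, with compound, started with 1mM L-Glutamine (added stock). Glutamate oxidase/HRP/Amplex red coupled fluorescence read at start and after 30 min at RT.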
PLK1 PBD inh: blocks phosphopeptide binding to human PLK1 polo-box domain | 360,000 compounds, 2.8% hits | Potency, µM, for the others: max response, negative = inhibition, usual class: inhibitors | AID 720504 | Plk1 PBD binding of FITC phosphopeptide, fluorescence polarization; further: potency means the concentration at half of the fitted maximal effect; series mostly up to about 57 µM; nearly all actives have a fitted effect of over 65% in size
VDR inhibitor: blocks the human vitamin D receptor | 400,000 compounds, 0.93% hits | P11473 | Potency, µM, inactives show max response, negative = inhibition, most hits filed as inhibitors | VDR-SRC2-3 peptide fluorescence polarization, 2 h | AID 504847; further: potency means the concentration at half of the fitted maximal effect
Target sequence (P11473 whole entry, looked up): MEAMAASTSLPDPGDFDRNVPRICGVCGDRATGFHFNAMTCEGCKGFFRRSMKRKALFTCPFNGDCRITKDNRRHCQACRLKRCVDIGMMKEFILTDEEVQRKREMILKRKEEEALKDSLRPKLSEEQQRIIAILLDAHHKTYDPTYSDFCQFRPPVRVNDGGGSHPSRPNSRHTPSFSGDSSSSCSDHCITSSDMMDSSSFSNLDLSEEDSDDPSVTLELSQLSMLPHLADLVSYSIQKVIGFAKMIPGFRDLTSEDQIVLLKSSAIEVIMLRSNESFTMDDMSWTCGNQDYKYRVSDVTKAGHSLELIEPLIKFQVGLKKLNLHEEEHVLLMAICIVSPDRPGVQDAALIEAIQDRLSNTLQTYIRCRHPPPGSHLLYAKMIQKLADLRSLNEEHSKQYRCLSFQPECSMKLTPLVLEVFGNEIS
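Measured by FP: displacement of SRC2-3 coactivator peptide from VDR by library compounds, following a two-hour ambient incubation.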
* marks the source's active call; other numbers are inactive results; [ ] = remark or other dose. Unless noted, the call rests on the fitted dose curve; in most records, active means well fitted curve in the direction sought with a large enough effect; inconclusive means small, poorly fitted or top-dose-only effect, or another doubt; inactive means no such curve, though single readings can be large; an effect the other way counts as inactive or inconclusive. Unless noted, on the % scale 0 is the no-effect control and ±100 the full control effect.

`O=C1C=CC(=O)C(Cl)=C1` gave KAT2A inh 16µM* and VDR inhibitor 25µM*.
`O=C(Oc1ccccc1)N1CCC2(CCCN(Cc3nccs3)C2)CC1` gave KAT2A inh -11% and VDR inhibitor inconclusive.
COc1ccc(OC)c(N2C(=O)/C(=C/c3ccco3)C(=O)NC2=S)c1 was read as PI4K2A block inconclusive, KAT2A inh 13µM*, GLS inhibitor 104%, PLK1 PBD inh 2.4µM* and VDR inhibitor inconclusive.
CC(=O)N1CCN(c2ccc(OC[C@@H]3CO[C@@](Cn4ccnc4)(c4ccc(Cl)cc4Cl)O3)cc2)CC1 was read as KAT2A inh -3%, GLS inhibitor 1% and VDR inhibitor 12%.
O=C1NC(=O)N(c2ccccc2)C(=O)/C1=C/c1ccc2c(c1)Cc1ccccc1-2 was read as KAT2A inh -17%.
CN(C)c1c([N+](=O)[O-])cc(N2C(=O)C=CC2=O)cc1[N+](=O)[O-] was read as PI4K2A block -7, GLS inhibitor inconclusive, PLK1 PBD inh 3µM* and VDR inhibitor 16µM*.
`Cc1c(C=C2C(=O)NC(=O)NC2=O)c(=O)n(-c2ccccc2)n1C` gave PI4K2A block -4, KAT2A inh -2%, GLS inhibitor 3%, PLK1 PBD inh inconclusive and VDR inhibitor 4%.
For CC(C)CCNC(=O)CNC(=O)[C@@H](C)NC(=O)[C@@H](N)Cc1ccc(O)cc1 the results were KAT2A inh 6% and VDR inhibitor -1%.
`C=CCn1c(CSc2ccccc2[N+](=O)[O-])n[nH]c1=S` gave PI4K2A block -10, KAT2A inh -19%, GLS inhibitor inconclusive, PLK1 PBD inh 12µM* and VDR inhibitor inconclusive.
Cc1ccc(-c2csc(NC(CO)c3nc4ccccc4n3CCOCCO)n2)cc1 (centres undefined) was read as PI4K2A block 2, GLS inhibitor 9%, PLK1 PBD inh 21µM* and VDR inhibitor -12%.
Screening C=CCc1cc(OC)c2c(c1OC)OCO2 returned KAT2A inh -5% and VDR inhibitor 0%.
Screening Cc1ccc(C=C2C(Cl)=C(Cl)C(Cl)=C2Cl)cc1 returned PI4K2A block -21, KAT2A inh -24%, GLS inhibitor -15%, PLK1 PBD inh 12µM* and VDR inhibitor inconclusive.
`O=C1CCN(Cc2ccc(Cl)cc2)N1` gave PI4K2A block 2, KAT2A inh -1%, GLS inhibitor 36%, PLK1 PBD inh -14% and VDR inhibitor -18%.
Screening COC(=O)c1ccc(C(c2c(C)[nH][nH]c2=O)c2c(C)[nH][nH]c2=O)cc1 returned PI4K2A block -6, KAT2A inh -8%, GLS inhibitor 5%, PLK1 PBD inh 21µM* and VDR inhibitor inconclusive.
`O=C1NC(=S)N(c2ccc(F)cc2)C(=O)/C1=C/c1ccco1` gave KAT2A inh 5.6µM*.
For N#CC1=C(N)Oc2n[nH]c(-c3cccs3)c2C1c1ccsc1 (centres undefined) the results were PI4K2A block -15, KAT2A inh -2%, GLS inhibitor 16%, PLK1 PBD inh 27µM* and VDR inhibitor 8%.
`Cc1ccc(-n2ncc(C(=O)N3CCN(c4ccc(Cl)cc4)CC3)c2C2CCN(C(=O)OC(C)(C)C)CC2)c(C)c1` gave PI4K2A block -1, KAT2A inh inconclusive, GLS inhibitor 11% and VDR inhibitor 3%.
For CCCCCCCCCCCCC/C=C/[C@@H](O)[C@@H](N)COP(=O)([O-])OCC[N+](C)(C)C the results were VDR inhibitor 3%.
For COc1ccc(N2C(=O)/C(=C/c3cc(C)n(-c4ccc(C)cn4)c3C)C(=O)NC2=S)c(OC)c1 the results were PI4K2A block -9, KAT2A inh -6%, GLS inhibitor inconclusive, PLK1 PBD inh 30µM* and VDR inhibitor -10%.
`CCOC(=O)[C@]12Cc3cc(OC)ccc3[C@H]1N(CC(=O)OC)C(=O)c1ccccc12` gave PI4K2A block -15, GLS inhibitor 7% and PLK1 PBD inh -2%.
Screening Cn1cc(/C=C2\C(=O)NC(=O)N(c3ccccc3)C2=O)c2ccccc21 returned PI4K2A block -9, KAT2A inh 4%, GLS inhibitor inconclusive, PLK1 PBD inh -13% and VDR inhibitor 27%.
`CC(C)n1cnc2c(C(=O)N[C@H]3CN4CCC3CC4)cc(Cl)cc21` gave KAT2A inh 2% and VDR inhibitor -23%.
`CCOC(=O)CC(NC(=O)C(Cc1ccc(N(CCCl)CCCl)cc1)NC(C)=O)C(=O)OCC` (centres undefined) gave PI4K2A block -3, KAT2A inh -8%, GLS inhibitor 0%, PLK1 PBD inh 6µM* and VDR inhibitor inconclusive.
`CCn1nc(-c2ccccc2)nc2c(=O)n(C)c(=O)nc1-2` gave PI4K2A block -57*, KAT2A inh inconclusive, GLS inhibitor 6%, PLK1 PBD inh inconclusive and VDR inhibitor 6%.
Screening CCCCCOc1c(OC)ccc2cc(C(=O)NCc3ccc4c(c3)OCO4)c(=O)[nH]c12 returned KAT2A inh 4% and VDR inhibitor 1%.
Screening CCC(=O)O[C@@H]1C=C2CCC3C(CCC4(C)C3CC[C@@H]4OC(=O)CC)C2CC1 (some centres undefined) returned PI4K2A block 3.
For CC(C)CCC(=O)OC1CCC2C3CCC4=CC(=O)CC[C@]4(C)C3CC[C@]12C (some centres undefined) the results were GLS inhibitor 5% and VDR inhibitor inconclusive.
C[C@]12CC[C@H]3[C@@H](CCC4=CC(=O)CC[C@@H]43)[C@@H]1CC[C@@H]2OC(=O)CCc1ccccc1 was read as PI4K2A block -2.
For COc1cc(C=C2C(=O)NC(=O)NC2=O)ccc1OS(=O)(=O)c1ccccc1[N+](=O)[O-] the results were PI4K2A block -20, KAT2A inh -1%, GLS inhibitor 32%, PLK1 PBD inh 2.7µM* and VDR inhibitor 45µM*.
`CSc1ccc(C(=O)C2CCCN(Cc3cc4ccccc4[nH]3)C2)cc1` (centres undefined) gave PI4K2A block 3, KAT2A inh -4%, GLS inhibitor -1%, PLK1 PBD inh 30µM* and VDR inhibitor 89µM*.
